Most compounds without a hit are left out; they make up all but 1.8% or so of the library.
Fam108B inh: mouse Fam108B serine hydrolase inhibitors, primary screen, counter-screen for RBBP9 inhibitor project, biochemical, fluorescence polarization | AID 1947, 2009 | recombinant Fam108B, FP-Rh probe fluorescence polarization | 0.33% of 300,000 active | inhibition, % at 9.51 µM;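 active = inhibition above the screen mean inhibition plus 3 SD, computed separately per campaign, cut at about 18% in these data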;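 note: inhibitors lower polarization as less probe binds the enzyme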
PME-1 primary: PME-1 inhibitors via competitive probe labeling, primary screen, biochemical, fluorescence polarization, FP-Rh probe, HTS. recombinant PME-1. inhibition, % at 5.9 µM. 0.53% of 320,000 active;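 active = inhibition above the campaign mean of all compounds plus 3 SD, cut at about 26% in these data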;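 note: competitive labeling of PME-1 active site by serine hydrolase directed probe; 0% = PME-1 with DMSO and 100% = wells lacking PME-1 enzyme; inhibitors block probe labeling so polarization falls and inhibition rises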
LYPLA1 counter: LYPLA1 inhibitors, primary screen, counter-screen for PME1 inhibitor project, biochemical, fluorescence polarization, FP-Rh probe ABPP; inhibition, % at 5.9 µM; 0.16% of 320,000 active; Acyl-protein thioesterase 1 (Homo sapiens), O75608; recombinant LYPLA1;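 active = inhibition above the mean of all tested compounds plus 3 SD, set per campaign, cut at about 14% in these data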;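 note: inhibitors block serine hydrolase probe labeling of LYPLA1 so polarization falls; 0% = enzyme with DMSO and 100% = wells lacking LYPLA1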
GSTO1 inh: inhibitors of recombinant GSTO1, primary screen, counter-screen for RBBP9 inhibitor project, biochemical, fluorescence polarization; Glutathione S-transferase omega-1 (Homo sapiens), P78417; activity-based probe fluorescence polarization; inhibition, % at 5.96 µM; 1.1% of 300,000 active; AID 1974, 2009;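 active = inhibition above the campaign mean inhibition plus 3 SD, cut at about 35% in these data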;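 note: 0% = GSTO1-1 with DMSO and 100% = wells lacking GSTO1-1 enzyme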
Target sequence (P78417 whole entry, looked up): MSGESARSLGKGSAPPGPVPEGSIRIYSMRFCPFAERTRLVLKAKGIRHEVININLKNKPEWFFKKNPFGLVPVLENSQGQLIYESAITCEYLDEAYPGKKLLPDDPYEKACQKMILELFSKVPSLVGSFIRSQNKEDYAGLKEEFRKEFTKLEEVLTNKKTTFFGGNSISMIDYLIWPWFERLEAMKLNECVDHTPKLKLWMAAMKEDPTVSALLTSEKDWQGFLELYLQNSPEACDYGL
PAD4 FP inh: human PAD4 inhibitors, primary screen, biochemical, fluorescence polarization, 1536-well format; recombinant PAD4, RCA probe fluorescence polarization; 0.41% of 330,000 active; AID 485272, 2010; Protein-arginine deiminase type-4 (Homo sapiens), Q9UM07; inhibition, % at 6.36 µM;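 active = percent inhibition above a cutoff equal to the mean of all tested compounds plus 3 SD, cut at about 15% in these data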;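 note: 0% = PAD4 with RCA probe and DMSO and 100% = probe without PAD4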
LYPLA2 counter: LYPLA2 inhibitors, primary screen, counter-screen for PME1 inhibitor project, biochemical, fluorescence polarization, FP-Rh probe ABPP; Acyl-protein thioesterase 2 (Homo sapiens), O95372; recombinant LYPLA2; inhibition, % at 5.9 µM; 0.38% of 320,000 active;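 active = inhibition above the screen-wide mean plus 3 SD, limit set per campaign, cut at about 26% in these data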;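 note: 0% = LYPLA2 with DMSO and 100% = wells lacking LYPLA2 enzyme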
GSTO1 confirm: GSTO1 inhibitor hit confirmation, counter-screen for RBBP9 inhibitor project, biochemical, fluorescence polarization, triplicate | 54% of 2,400 active | recombinant GSTO1, probe fluorescence polarization | inhibition, % at 5.96 µM | shares compounds with GSTO1 inh | AID 2176, 2009;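 active = inhibition above the primary screen's cutoff, its mean inhibition plus 3 SD, cut at about 35% in these data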;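 note: loss of polarization as inhibitors block binding of rhodamine sulfonate ester activity probe; 0% = GSTO1 with DMSO and 100% = wells lacking GSTO1 enzyme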
Active calls of the source: *; x = not tested or not shown.

SMILES	Fam108B inh	PME-1 primary	LYPLA1 counter	GSTO1 inh	PAD4 FP inh	LYPLA2 counter	GSTO1 confirm
Cc1ccc(-c2noc(CSc3nnnn3C3CCCCC3)n2)cc1	2	-1	-11	40*	-1	-8	33
Cc1cccc(-c2nnc(SCCOc3ccc4c(C)cc(=O)oc4c3)o2)c1	-3	-1	0	40*	-1	8	25
O=C1C(NS(=O)(=O)c2ccc(Cl)cc2)=C(N2CCCCC2)C(=O)c2ccccc21	8	7	1	48*	-11	6	27
COc1cc(C(c2c(C(=O)O)[nH]c3ccccc23)c2c(C(=O)O)[nH]c3ccccc23)ccc1OCc1ccccc1	-3	-2	-1	0	-3	0	x
CCCCC1=CC2=CC(=O)C(C)(OC(=O)CCC(=O)OC)C(=O)C2=CO1 (stereo not given)	-1	-4	2	8	-7	1	x
O=C(Nc1nccs1)C1CC(=O)N(CCc2ccc(F)cc2)C1 (stereo not given)	1	2	1	8	-1	4	x
CCC1(C)Cc2c(sc3c2c(=O)n(C)c2nnc(SCc4ccccc4)n32)CO1 (stereo not given)	2	-1	3	7	3	1	x
Cc1ccc(Cl)c(NC(=O)COC(=O)c2ccccc2C(=O)c2ccc(Cl)c([N+](=O)[O-])c2)c1Cl	-3	2	0	49*	1	-1	52*
CC(=O)NC1=C(N(C)C2CCS(=O)(=O)C2)C(=O)c2ccccc2C1=O (stereo not given)	2	3	0	38*	-10	-2	4
CN(Cc1c(O)ccc2c1oc(=O)c1ccccc12)C1CCCCC1	-1	7	-6	46*	0	3	42*
Cc1ccc(SCC(=O)OCn2nnc3ccccc3c2=O)cc1C	-4	0	-3	3	1	0	x
c1ccc2c(c1)oc1c(N3CCOCC3)ncnc12	-3	1	-4	-13	-3	-8	x
O=C(C1CCC1)N1CCc2cc(S(=O)(=O)NCCN3CCN(c4ccccc4F)CC3)ccc21	-6	12	-2	8	-7	-5	x
CCOC(=O)c1cnc(SCc2nc(N)nc(Nc3ccccc3OC)n2)nc1N	-1	-6	-2	2	-5	-9	x
COc1ccc(S(=O)(=O)Nc2ccc(O)c3ccccc23)cc1	4	9	0	70*	7	-1	9
Clc1ccccc1C1Nc2cccc3cccc(c23)N1	6	12	0	43*	-2	2	8
O=C(CN1CCCC1)N/N=C/c1c(O)ccc2ccccc12	6	7	1	38*	-12	-4	5
C(=N\Nc1nc2ccccc2s1)/c1ccccn1	4	13	1	-11	1	-3	x
COc1ccc(CCNC(=O)c2noc(C(C)C)c2[N+](=O)[O-])cc1OC	-6	-4	1	39*	0	4	30
COC(=O)CCC(=O)OC1(C)C(=O)C=C2C=C(C3CC3)N(Cc3ccc4c(c3)OCO4)C=C2C1=O (stereo not given)	-1	11	6	44*	0	2	16
COC(=O)CCC(=O)OC1(C)C(=O)C2=CN(c3ccccc3)C(c3ccc(OC)cc3)=CC2=C(Br)C1=O (stereo not given)	1	6	2	45*	-20	3	13
COC(C[C@H]1O[C@@H]1[C@H](O)COCc1ccccc1)OC	x	-5	0	x	-7	2	x
Cc1ccc(N/N=C2\CC(=O)c3ccccc32)cc1Cl	13	6	0	48*	0	5	26

Screens (PubChem BioAssay)
